# PNC assembly inh = High Content Assay for Compounds that inhibit the Assembly of the Perinucleolar Compartment | PC3M PTB-GFP, PNC prevalence imaging, 16 h; hits give low values | activity change (PNC), negative = inhibition, % at 10 µM | hit rate 3.1% among 140,000;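 active = readout at or below -70, meaning at least 70% loss of cells showing the perinucleolar compartment, a nuclear body marking cancer cells; inconclusive = readout between -30 and a set limit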;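 also: plate controls were DMSO wells for no effect and camptothecin positive control wells for full effect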
#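 Read-out is percentage of cells bearing a perinucleolar compartment, from automated 20x imaging of fixed, Hoechst-stained PC3M PTB-GFP cells. Cells were seeded 4 h, then exposed 16 h to compound (23 nl of library stock) in duplicate plates.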
# JMJD2E inh = qHTS Assay for Inhibitors of Human Jumonji Domain Containing 2E (JMJD2E) | hit rate 1.6% among 230,000 | JMJD2E catalytic domain, FDH-coupled NADH fluorescence (FDH is formaldehyde dehydrogenase) | Potency, µM (doses to about 57.1 µM), for the others: at the highest dose activity change, negative = inhibition, usual class: inhibitors | Lysine-specific demethylase 4E (Homo sapiens), B2RXH2;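 also: potency is read from the fitted curve at half-maximal effect; 0% = wells with enzyme and -100% = buffer wells without enzyme; nearly all actives have a fitted effect of over 50% in size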
# Target sequence (B2RXH2 1-337 limits assumed): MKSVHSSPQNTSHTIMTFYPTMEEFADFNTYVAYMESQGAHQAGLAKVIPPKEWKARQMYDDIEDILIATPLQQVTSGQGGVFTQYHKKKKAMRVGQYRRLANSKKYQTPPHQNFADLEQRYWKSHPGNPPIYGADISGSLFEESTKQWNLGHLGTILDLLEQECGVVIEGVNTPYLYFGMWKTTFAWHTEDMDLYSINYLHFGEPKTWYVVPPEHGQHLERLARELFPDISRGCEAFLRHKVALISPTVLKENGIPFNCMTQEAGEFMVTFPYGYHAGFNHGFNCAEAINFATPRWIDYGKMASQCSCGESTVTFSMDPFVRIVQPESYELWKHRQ
# ALDH1A1 inh = qHTS Assay for Inhibitors of Aldehyde Dehydrogenase 1 (ALDH1A1); Aldehyde dehydrogenase 1A1 (Homo sapiens), P00352; hit rate 7.3% among 220,000; Purified ALDH1A1, NADH fluorescence, propionaldehyde substrate; AID 1030, 2008; Potency, µM (doses to about 75.3 µM), inactives show at the top dose activity, negative = inhibition, actives largely listed as inhibitors;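 also: potency is read from the fitted curve at half-maximal effect; plate controls were no enzyme wells and a reference inhibitor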
# HPGD block = qHTS Assay for Inhibitors of HPGD (15-Hydroxyprostaglandin Dehydrogenase); hit rate 4.3% among 150,000; purified HPGD, NADH fluorescence kinetic, PGE2 substrate; AID 894, 2007; Potency, µM, without a hit: top-dose activity change, negative = inhibition, usual class: inhibitors; also: potency is read from the fitted curve at half-maximal effect
# Target sequence (P15428 whole entry, looked up): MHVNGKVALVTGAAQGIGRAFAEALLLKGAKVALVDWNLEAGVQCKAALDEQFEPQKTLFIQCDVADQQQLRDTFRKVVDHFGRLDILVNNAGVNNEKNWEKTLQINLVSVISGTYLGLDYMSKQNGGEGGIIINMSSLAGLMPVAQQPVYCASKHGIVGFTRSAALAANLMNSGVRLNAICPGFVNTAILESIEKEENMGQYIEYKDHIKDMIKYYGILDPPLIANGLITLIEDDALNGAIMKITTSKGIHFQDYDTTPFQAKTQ
#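 NADH formation kinetics: reaction with 30 uM PGE2 and 1 mM NAD+ (final), 20 nM enzyme, Tris-HCl pH 8 with Tween 20, after 15 min compound preincubation at room temperature. Fluorescence change, last versus first of five reads.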
# Active calls of the source: *; ? = inconclusive; / = no result given; [ ] = dose if it differs, or a comment. Rows were chosen to be rich in hits. Some 11% of all compounds tested hit in one or more screens of this group. Unless noted, calls follow the shape of the dose curve; as a rule, active = well fitted inhibition curve with a large enough effect (not every such curve was filed as active); inconclusive = small, poorly fitted or top-dose-only effect, or another doubt; inactive = no such curve, though single readings can be large or run the other way. Unless noted, % is scaled to controls: 0 for no effect and ±100 for the full control effect.
SMILES,PNC assembly inh,JMJD2E inh,ALDH1A1 inh,HPGD block
CC(C)(C)c1ccc(O)c(N=Cc2cc(Br)ccc2O)c1,/,28.2µM*,?,/
N#CC1(NC(=O)CN2CCN(S(=O)(=O)c3ccccc3F)CC2)CCCC1,/,5.2%,/,/
COc1ccccc1N1CCN(C(=O)COc2ccc(S(=O)(=O)NC(C)(C)C)cc2)CC1,/,10.5%,5.7%,/
Cc1cccc(-c2n[nH]c(=S)n2/N=C/c2ccc(C)s2)c1,?,1.8%,-1.2%,3.98µM*
NS(=O)(=O)c1ccc(CCNS(=O)(=O)c2ccc(Cl)nc2)cc1,/,1.6%,/,/
Cc1ccc(-n2c(SCC(=O)Nc3ccc4c(c3)OCO4)nnc2-c2cccs2)cc1,14.8,?,-3.4%,-29.6%
CCOC(=O)C1=C(C)NC(=O)NC1c1ccc(OCC(N)=O)cc1 (configuration not stated),-100.0*,3.9%,7.8%,-12.4%
CCOC(=O)N1CCc2c(sc(NC(=O)CN3CCN(C)CC3)c2C(=O)Nc2ccccc2)C1,/,-18.7%,14.1µM*,/
CC1=NN(c2ccccc2)C(=O)C1,13.8,?,10µM*,5.5%
CCCOc1c(Cl)cc(/C=N/O)cc1OCC,-1.0,0.3%,?,25.1µM*
O=C(CSc1n[nH]c(-c2ccco2)n1)N1c2ccccc2Sc2ccccc21,?,-2.9%,7.94µM*,12.6µM*
COc1cc(C2C(C#N)=C(N)Oc3cc(N)ccc32)cc(OC)c1OC (configuration not stated),-89.3*,2.6%,3.4%,-17.3%
O=C(CNC(=O)c1ccco1)OCC(=O)c1cccc2ccccc12,26.4,-3.4%,22.4µM*,-17.5%
O=C1c2ccccc2C(=O)N1C[C@]1(C(=O)O)NCCS1(=O)=O,/,/,-2.5%[13.5 µM],-8.0%
O=C(OCc1nnc(-c2ccccc2)o1)c1ccco1,-5.5,-2.9%,?,8.91µM*
COc1ccccc1C(=O)N1CCN(S(=O)(=O)c2ccccc2)CC1,46.0,-3.7%,0.0%,0.2%
CCS(=O)(=O)N1CCC(C(=O)NCCc2ccc(OC)c(OC)c2)CC1,-22.5,9.9%,2.9%,-5.7%
O=C(COC(=O)CNC(=O)c1ccccc1F)Nc1cccnc1Cl,/,1.9%,-3.9%,/
COC(=O)c1ccc2c(=O)n(-c3ccc(OC)cc3)c(=S)[nH]c2c1,/,4.4%,?,/
CCc1c2c(nc3ccc(OC)cc13)OC(C)C2 (configuration not stated),/,?,0.5%,-14.2%
CCOc1ccc(NC(=S)NCCCc2ccccc2)cc1,/,-1.9%,-7.1%,/
O=C(O)[C@@H]1[C@@H]2O[C@H]([C@@H](Br)[C@H]2Br)[C@H]1C(=O)O,/,/,-2.1%[13.5 µM],-16.0%
CCOC(=O)C(C)(C)[C@H](O)C(C)C,/,/,-0.5%[13.5 µM],0.1%
NC(=O)/N=C(\N)NC(=O)c1ccccc1,/,/,-4.8%[13.5 µM],-7.1%
Cc1nn(-c2ccccc2)c(N)c1Sc1cccc([N+](=O)[O-])c1,5.1,-10.9%,?,25.1µM*
SMILES,PNC assembly inh,JMJD2E inh,ALDH1A1 inh,HPGD block
CCOc1ccc(NCC2CCOC(C)(C)C2)cc1 (configuration not stated),-13.0,20µM*,?,-15.6%
CCCCCCOc1ccc(C(CC(=O)O)C(N)=O)cc1 (configuration not stated),-103.7*,-0.5%,2.3%,-7.7%
CCn1c(SCC(=O)N/N=C/c2ccc(C)s2)nc2ccccc21,3.6,2.2%,?,-21.4%
CC[n+]1oc(-c2ccccc2)cc1C,/,9.3%,5.8%,/
O=C(NC(NNc1ccc([N+](=O)[O-])cc1)(C(F)(F)F)C(F)(F)F)c1ccccc1Cl,-2.0,?,14.1µM*,14.1µM*
Cc1c(C(=O)N/N=C/c2ccc(N(C)C)cc2)[nH]c2ccc(Cl)cc12,-113.0*,?,?,-18.1%
COCC1CCCN(Cc2cn(-c3ccccc3)nc2-c2ccc3c(c2)OCO3)C1 (configuration not stated),/,-37.8%,19.7%,/
Cc1nc(NC(=O)c2ccccc2)sc1-c1csc(Nc2ccc(C(=O)O)cc2)n1,/,-26.5%,/,/
CCn1c(CNc2cccc(Cl)c2)nnc1SCC(=O)OC1CCCCC1,45.0,-18.4%,?,28.2µM*
CCOc1ccccc1C(=O)NC(C(=O)Nc1cccnc1)C(C)C (configuration not stated),/,3.0%,2.9%,/
CC1=C(C(=O)OC(C)C)C(c2ccc(N(C)C)cc2)C2=C(CC(C)(C)CC2=O)N1 (configuration not stated),-8.4,14.1µM*,?,-8.8%
COc1ccc(CN2CCN(CCc3ccccc3)C(CCO)C2)cc1Cn1cncn1 (configuration not stated),/,-20.0%,5.5%,/
NC(N)=NS(=O)(=O)c1ccc(NC(=S)NC(=O)c2ccc3c(c2)OCO3)cc1,/,2.5%,25.1µM*,/
CSc1cccc(NC(=O)/C=C/c2ccco2)c1,/,-22.5%,3.16µM*,/
NC(=O)c1sc2cc(C(F)(F)F)cnc2c1-c1ccccc1,/,-5.6%,4.2%,/
O=C(CN1CCCN(S(=O)(=O)c2ccc(F)cc2)CC1)Nc1ccccc1Br,-2.4,-0.3%,28.2µM*,-13.6%
CCOC(=O)c1[nH]c(C)c(/C(O)=C2\C(=O)C(=O)N(CCCN3CCOCC3)C2c2cccnc2)c1C (configuration not stated),99.5,-6.9%,?,-6.6%
CC(/C=N/NC(=O)Cc1cccs1)=C\c1ccco1,90.3,-5.5%,?,-9.1%
CC(/C=N/NC(=O)CSc1nc2ccccc2n1C)=C\c1ccco1,-17.6,-21.2%,12.6µM*,-11.3%
CCN(CC)C(=O)c1c[nH]c2ccc(S(=O)(=O)Nc3cc(C)cc(C)c3)cc2c1=O,6.5,31.6µM*,-2.7%,-2.6%
COc1ccccc1-c1nc(-c2ccc(C)nc2OC)no1,-97.7*,?,?,-17.5%
O=C(Oc1ccnc2cc(Cl)ccc12)N1CCCCCC1,?,1.5%,5.01µM*,31.6µM*
O=C(Nc1ccccc1C(=O)Nc1nnc(C(F)(F)F)s1)c1ccccc1Cl,/,-11.4%,?,/
CCC(Cl)CC(Cl)C(Cl)C(Cl)C(Cl)C(C)Cl (configuration not stated),/,/,?,-6.0%
O=C(Nc1ccccc1N1CCCCC1)c1ccccc1F,?,-5.7%,?,-20.9%
Cc1ccc(S(=O)(=O)Nc2ccc(S(=O)(=O)N3CCCC3)cc2)cc1,?,6.9%,0.562µM*,-10.9%
CC(=O)NC(=S)Nc1ccc(NC(=O)c2cccs2)cc1,?,-0.4%,-13.3%,-23.3%
COc1cc(OC)nc(NC(=O)CS(=O)(=O)c2ccccc2)n1,-118.9*,4.3%,-9.2%,-2.8%
